# Hits are enriched below; roughly 8.2% of the tested compounds scored in any of these assays.
# ELG1 DNA repair – blocks ELG1-dependent DNA repair in HEK293T cells | HEK293T ELG1-luciferase reporter, luminescence, 16 h; DNA damage induced by 5-fluorouridine | Potency, µM (top dose mostly 46.1 µM), inactives show at the top dose activity change, negative = inhibition, actives largely listed as inhibitors | 2.3% of 330,000 active; also: % is scaled to controls: 0 for no effect and ±100 for the full control effect; nearly all actives have a fitted effect of over 55% in size
#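 Step one: seed 2,000 cells per well. Step two: pin-transfer compound or DMSO alongside 5-fluorouridine. Step three: incubate 16 hr, 37 °C, 5% CO2. Step four: add ONE-Glo, wait 30 min, read luminescence.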
# KB-V1 cytotox – kills drug-selected multidrug resistant KB-V1 cells. KB-V1 MDR cells viability, CellTiter-Glo, 72 h. Potency, µM (series often up to 46.1 µM), hits mostly cytotoxic. 3.4% of 400,000 active. AID 1347076; also: % is scaled to controls: 0 for no effect and ±100 for the full control effect; nearly all actives have a fitted effect of over 60% in size
#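 Cytotoxicity via CellTiter-Glo luminescence after 72 h compound exposure at 37 degrees C. Cells: drug-selected KB-V1 line, DMEM phenol-red free plus 10% FBS. Compounds tested at multiple concentrations; normalized data fitted to concentration-effect curves.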
# MCF10A rereplic – inducers of DNA re-replication in MCF 10A breast cells. MCF 10A DNA re-replication, Hoechst nuclear intensity, 48 h. Potency, µM (doses to about 46.1 µM), inactives show top-dose activity, positive = re-replication, hits mostly activators. 2.9% of 350,000 active. AID 624296; also: % of control where 0% means no effect; nearly all actives have a fitted effect of over 50% in size
# SW480 rereplic – DNA re-replication induction in SW480 cells; SW480 DNA re-replication, Hoechst DNA content imaging, 48 h; Potency, µM (highest dose often 46.1 µM), without a hit: at the highest dose re-replication activation, actives largely listed as activators; 1.8% of 340,000 active; also: % of control where 0% means no effect; nearly all actives have a fitted effect of over 55% in size
#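 Hoechst fluorescence of nuclei (405 nm excitation, 500-530 nm emission) measured by plate-scanning imager after 48 hr compound exposure at 37 C; re-replication scored as increased number of nuclei with elevated intensity.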
# KB-3-1 tox – kills parental KB-3-1 adenocarcinoma cells; Potency, µM (doses to about 46.1 µM), usual class: cytotoxic; 1.4% of 400,000 active; KB-3-1 viability, CellTiter-Glo ATP luminescence, 72 h; also: % is scaled to controls: 0 for no effect and ±100 for the full control effect; nearly all actives have a fitted effect of over 60% in size
#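 Using CellTiter-Glo luminescence, growth of non-resistant KB-3-1 adenocarcinoma cells is assessed 72 h after pin-tool compound addition at 37 °C. Normalized responses across the concentration series yield fitted curves.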
# The depositor's hits bear a star; i = inactive; ? = inconclusive; · = not tested or not shown; [ ] = another dose, or the depositor's remark. Calls follow the shape of the dose curve; as a rule, active = well fitted curve in the direction sought with a large enough effect; inconclusive = small, poorly fitted or top-dose-only effect, or another doubt; inactive = no such curve, though single readings can be large; an effect the other way counts as inactive or inconclusive. Potency is read from the fitted curve at half-maximal effect.
SMILES,ELG1 DNA repair,KB-V1 cytotox,MCF10A rereplic,SW480 rereplic,KB-3-1 tox
O=C(c1cccs1)c1coc2ccc(O)c(CN3CCOCC3)c12,-27%,2.9µM*,5%,7%,i
CC(=O)n1c(=O)c2ccccc2c(=O)n1-c1ccccc1,6%,i,-15%,-4%,i
CC(C)CCN(CCC(C)C)CC(O)Cn1c2ccccc2c(=O)c2ccccc21 (stereo unspecified),?,?,3.3µM*,?,i
COc1cc(/C=N/Nc2ncc(C(F)(F)F)cc2Cl)cc(OC)c1OC,?,?,?,7.3µM*,i
C[C@@H]1CN([C@H](C)CO)C(=O)CCCn2nncc2CO[C@H]1CN(C)Cc1ccccc1,·,i,·,·,i
COc1cc(NC(=O)COc2cccc3c2OC(C)(C)C3)cc(OC)c1OC,13µM*,i,2%,?,i
Cn1nc(-c2ccccc2F)c2cc(C(=O)N3CCN(c4ccc(F)cc4)CC3)sc21,·,i,·,·,?
COc1ccc(Nc2oc(-c3ccc(OC)cc3)nc2C#N)cc1,?,i,0%,-31%,i
COc1ccc(S(=O)(=O)N(C)C[C@@H]2OCc3cn(nn3)CCCC(=O)N([C@H](C)CO)C[C@H]2C)cc1,·,i,·,·,i
CSc1sccc1/C=C(/C#N)C(=O)c1ccco1,?,i,?,27%,i
O=C(N/N=C/c1c[nH]c2ccccc12)c1[nH]c2ccc(Br)cc2c1-c1ccccc1,17%,?,?,8.2µM*,1.6µM*
O=C(Nc1nc2ccccc2n1CCN1CCOCC1)c1ccc(COc2ccccc2Br)o1,21µM*,?,?,?,?
Cc1nc(CN2C(=O)C3(CCC3)ON=C2c2cccc(Cl)c2)cs1,·,i,·,·,i
C[C@@H]1CCCCCCCCC(=O)OCCN1C(=O)OC(C)(C)C,19%,i,6%,-10%,i
CCCCC(CC)COS(=O)(=O)O (stereo unspecified),·,·,0%,1%,·
CCN(CC)C(=O)[C@H]1CC(CC(=O)NCC23CC4CC(CC(C4)C2)C3)C(=O)N2CCc3c([nH]c4ccc(OC)cc34)[C@]12C (stereo partly specified),23µM*,i,?,0%,i
O=C(O)c1ccccc1-c1ccccc1C(=O)Nc1ccccc1,5%,i,1%,-7%,i
N=c1c(C(=O)NCC2CCCO2)cc2c(=O)n3ccccc3nc2n1Cc1ccccc1Cl (stereo unspecified),-27%,i,3.3µM*,21µM*,?
COc1cc(Cl)c(NC2=CC(=O)C(=O)c3ccccc32)c(OC)c1,-10%,8.2µM*,3.3µM*,8.2µM*,9.2µM*
Cc1cc(C)c2c(N)c(C(=O)Nc3ccccc3Cl)sc2n1,·,i,12µM*,?,i
COc1ccc(C2CC(=O)N(Cc3ccc(F)cc3)c3ccccc3S2)cc1OC (stereo unspecified),·,16µM*,·,·,?
COc1cc(NC(=O)CSc2nc(C)c(C)c(C)n2)c(C)cc1[N+](=O)[O-],-20%,15µM*,7%,-14%,i
CC(Oc1ccccc1)C(=O)Nc1nc(-c2ccccn2)cs1 (stereo unspecified),?,i,?,-437%,?
Nc1nnc(CCS(=O)(=O)c2cc(Cl)ccc2Cl)s1,?,i,2%,0%[9.22 µM],i
COc1ccc(O)c(CNn2c(-c3ccc(Br)cc3)nc3ccccc3c2=O)c1,?,?,-14%,-3%,i
SMILES,ELG1 DNA repair,KB-V1 cytotox,MCF10A rereplic,SW480 rereplic,KB-3-1 tox
COc1ccc(-c2[nH]ncc2-c2ccc(Cl)cc2)c(O)c1,·,i,?,15%,i
Cn1c(C(=O)Nc2ccc3c(c2)OCCO3)cc2sccc21,?,15µM*,-1%,9%,i
COc1ccc(CNC(=O)CN2C(=O)NC(c3ccccc3)(c3ccccc3)C2=O)cc1OC,·,i,0%,-6%,i
CC(c1ccccc1)N1C(=O)c2ccc(C(=O)NCc3cccnc3)cc2C1=O (stereo unspecified),-1%,i,-17%,-21%,i
COCc1cccc(-c2csc(C(O)c3cccc(OC)c3)n2)c1 (stereo unspecified),·,i,·,·,?
CCC(CC)C(=O)Nc1cccc(C(=O)c2ccccc2)c1,-14%,9.2µM*,2%,1%,i
Cc1cc(C)c2c(=O)[nH]c(SCC(=O)c3ccc(C(C)C)cc3)nc2n1,-2%,16µM*,?,-6%,i
O=C(Nc1ccc(Cl)cn1)c1cccc(S(=O)(=O)N2CCCCC2)c1,0%,i,29%,4%,i
Cc1ccnc(NC(=S)N2CCN(c3cccc(N(C)C)c3)CC2)c1,·,i,·,·,i
COc1ccc(CN2CCC3CC2c2cc(Cl)ccc23)cc1 (stereo unspecified),·,i,?,-4%[9.22 µM],?
O=C(NCC1CCCO1)C(=O)N/N=C/c1ccc(O)c(Cl)c1 (stereo unspecified),10%,i,-3%,3%,i
Cc1cc(S(=O)(=O)Nc2ccc3ccccc3c2)c(C)s1,-13%,3.3µM*,6.5µM*,?,?
O=C(Nc1ccc(-c2cn3ccsc3n2)cc1)c1ccc(F)c(S(=O)(=O)N2CCOCC2)c1,16µM*,?,27%,3%,?
c1ccc(NC2=NCCN2CCC2CCCCC2)cc1,-4%,?,0%,7%,i
COc1ccccc1NC(=O)CC(c1ccc(OC(C)C)cc1)c1ccccc1OC (stereo unspecified),8.2µM*,4.6µM*,?,?,i
CC(C)(C)NC(=S)N/N=C\c1ccc(-c2ccc([N+](=O)[O-])cc2)o1,21µM*,i,16µM*,21µM*,?
CCc1ccc([C@@H]2CC=C(C(=O)O)[C@H](c3ccc(C)cc3)N2S(=O)(=O)c2ccc(C)cc2)cc1,-4%,i,-34%,13%,i
COc1ccc(C2CC(=O)N(Cc3ccc(F)cc3)c3ccccc3S2)cc1 (stereo unspecified),·,15µM*,·,·,?
CC1=C(C(=O)N2CCOCC2)CC(CC(=O)NC(c2ccccc2)c2ccccc2)C(=O)N1Cc1ccc(F)cc1 (stereo unspecified),·,i,·,·,i
O=C1NC(=Nc2ccccc2)S/C1=C\c1cccn1-c1ccccc1,?,4.6µM*,6.5µM*,6.5µM*,5.2µM*
O=C(OCc1ccc(Br)cc1)c1cc([N+](=O)[O-])ccc1N1CCOCC1,·,1.3µM*,·,·,5.8µM*
CCOc1ccc(S(=O)(=O)NCc2cccnc2)cc1NC(=O)c1ccccc1,·,i,-11%,-9%,i
CCc1cc2c(SCC(=O)Nc3ccc(NC(C)=O)cc3)ncnc2s1,?,i,15%,-7%,i
Cc1c(C(=O)O)oc2ccc(S(=O)(=O)N3CC(C)CC(C)C3)cc12 (stereo unspecified),9%,i,-6%,-7%,i
CC[C@H]1O[C@H](C)CC2=C1C(=O)OC(C)(C)O2,·,?,·,·,i
Cc1cc2c(cc1C)NC(c1c(C)n(C)n(-c3ccccc3)c1=O)C1=C(CC(C)(C)CC1=O)N2 (stereo unspecified),-3%,i,11µM*,-3%,i
